Assay [1] has as its target Nuclear respiratory factor 1 (Homo sapiens) (UniProt Q16656). The experiment in a line: ATG_NRF1_CIS: Attagene CIS-FACTORIAL HepG2 Assay for human Nuclear Respiratory Factor 1 (NRF1) Orphan Gene (AID 2282987). The following applies: HepG2 NRF1 cis-element reporter, Attagene multiplex; actives raise or lower the signal. The method in brief:
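Using DMSO as baseline, gain- or loss-of-signal was fitted for reporter mRNA levels in HepG2 cells transiently transfected with cis-regulated reporter units. Samples were taken 24 h after dosing and read by RT-PCR with capillary electrophoresis.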

Assay [2] is described as follows: ATG_NFI_CIS: Attagene CIS-FACTORIAL HepG2 Assay for human Nuclear Factor I (NFI) (AID 2282989). Conditions: HepG2 cis-regulatory reporter, NFI response element transcription; actives raise or lower the signal. The method in brief:
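After transient transfection of HepG2 with cis-promoter reporter constructs and 24 h dosing, RNA is reverse-transcribed, amplified, 6-FAM end-labelled and HpaI-digested before capillary analysis. Bidirectional curve fitting against DMSO.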

Assay [3] has as its target Myc proto-oncogene protein (Homo sapiens) (UniProt P01106). Briefly: ATG_Myc_CIS: Attagene CIS-FACTORIAL HepG2 Assay for human Myelocytomatosis (Myc) Proto-Oncogene Transcription Factor (AID 2282990). Conditions: HepG2, Attagene cis-reporter transcription factor activity; actives raise or lower the signal. A digest of the protocol: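 Cells of the HepG2 human liver line bear multiple cis-driven reporter transcription units. Reporter mRNA after 24 h exposure is reverse-transcribed, amplified, labelled and resolved by capillary electrophoresis, with gain- or loss-of-signal fitting relative to DMSO.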

Assay [4] can be described thus: ATG_NF_kB_CIS: Attagene CIS-FACTORIAL HepG2 Assay for human Nuclear Factor Kappa B (NF-kB) (AID 2282991). The following applies: HepG2 Attagene cis-factorial NF-kB reporter mRNA; actives raise or lower the signal. A digest of the protocol: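 Endpoint from a 52-component multiplexed HepG2 reporter panel: cis-regulated transcription units transiently transfected, 24 h dosing, reporter mRNA quantified by RT-PCR and capillary electrophoresis, scored as increase or decrease against DMSO.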

Assay [5] can be described thus: ATG_NRF2_ARE_CIS: Attagene CIS-FACTORIAL HepG2 Assay for human Nuclear Factor Erythroid 2 Related Factor 2 (NFR2) response to Antioxidant Response Elements (ARE) (AID 2282992). Conditions: HepG2 Attagene ARE/NRF2 reporter, transcription factor activity; actives raise or lower the signal. A digest of the protocol:
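Multiplexed reporter mRNA profiling in HepG2 after a 24 h chemical exposure. Curves fitted in both directions relative to DMSO negative control.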

The nature of assay [6]: ATG_Oct_MLP_CIS: Attagene CIS-FACTORIAL HepG2 Assay for human Octamer-Binding Transcription Factor (Oct) (AID 2282993). Conditions: HepG2 Attagene cis-factorial Oct reporter, mRNA; actives raise or lower the signal. The method in brief: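 Cells of the HepG2 line express promoter-controlled reporter sequences whose mRNA levels, after 24 h treatment, are measured by RT-PCR and capillary electrophoresis. Increases and decreases are scored relative to DMSO.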

Assay [7] has as its target Cellular tumor antigen p53 (Homo sapiens) (UniProt P04637). Briefly: ATG_p53_CIS: Attagene CIS-FACTORIAL HepG2 Assay for human p53 Transcription Factor (AID 2282994). Conditions: HepG2 p53 cis-element reporter, Attagene mRNA; actives raise or lower the signal. A digest of the protocol: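 Multiplexed reporter mRNA assay in human HepG2 liver cells; cis-regulated units report endogenous factor activity. Values come from bidirectional curve fitting against DMSO negative control after 24 h treatment.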

Assay [8] can be described thus: BSK_3C_uPAR: BioMAP Diversity Plus: 3C Assay for Urokinase-type plasminogen activator receptor (uPAR) Biomarker Activity (AID 2282998). Conditions: BioMAP 3C HUVEC, uPAR biomarker ELISA; actives raise or lower the signal. A digest of the protocol: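 Endothelial primary cells of human umbilical vein origin received test chemical; 24 h later uPAR was assayed by ELISA. Fitting was bidirectional, DMSO as negative control.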

Assay [9] can be described thus: BSK_3C_VCAM1: BioMAP Diversity Plus: 3C Assay for Vascular cell adhesion molecule 1 (VCAM1) Biomarker Activity (AID 2282999). The following applies: BioMAP 3C HUVEC, VCAM1 ELISA, cytokine-stimulated; actives raise or lower the signal. The method in brief:
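Endothelial cells from human umbilical vein are treated with test chemical. At 24 h, VCAM-1 is measured by ELISA, and responses in either direction are fitted relative to DMSO.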

Structures are written as SMILES. Several values for one entry are separate records, joined by “and”; a condition that tells them apart may be missing. Identical values can stand only once. More than one record can exist for a structure, and the calls need not agree. Activity calls are given as the source filed them. The calls were made as follows: active = hit-call score of the fitted dose curve at least 0.9, where 1 is the maximum; inactive = score below 0.9.

Myc proto-oncogene protein (Homo sapiens), sequence (P01106 whole entry, looked up): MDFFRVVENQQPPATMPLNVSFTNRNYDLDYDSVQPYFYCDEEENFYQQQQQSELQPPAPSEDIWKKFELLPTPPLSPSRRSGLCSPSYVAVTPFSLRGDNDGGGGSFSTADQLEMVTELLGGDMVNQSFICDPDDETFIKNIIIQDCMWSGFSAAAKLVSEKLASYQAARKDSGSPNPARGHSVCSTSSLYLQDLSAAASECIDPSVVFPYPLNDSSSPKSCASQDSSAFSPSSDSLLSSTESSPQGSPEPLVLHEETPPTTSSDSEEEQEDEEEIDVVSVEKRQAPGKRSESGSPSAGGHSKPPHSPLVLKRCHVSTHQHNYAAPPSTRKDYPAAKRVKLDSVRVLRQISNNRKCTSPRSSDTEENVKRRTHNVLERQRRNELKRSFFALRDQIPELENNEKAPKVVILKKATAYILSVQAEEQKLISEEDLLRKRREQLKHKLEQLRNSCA
Nuclear respiratory factor 1 (Homo sapiens), sequence (Q16656 whole entry, looked up): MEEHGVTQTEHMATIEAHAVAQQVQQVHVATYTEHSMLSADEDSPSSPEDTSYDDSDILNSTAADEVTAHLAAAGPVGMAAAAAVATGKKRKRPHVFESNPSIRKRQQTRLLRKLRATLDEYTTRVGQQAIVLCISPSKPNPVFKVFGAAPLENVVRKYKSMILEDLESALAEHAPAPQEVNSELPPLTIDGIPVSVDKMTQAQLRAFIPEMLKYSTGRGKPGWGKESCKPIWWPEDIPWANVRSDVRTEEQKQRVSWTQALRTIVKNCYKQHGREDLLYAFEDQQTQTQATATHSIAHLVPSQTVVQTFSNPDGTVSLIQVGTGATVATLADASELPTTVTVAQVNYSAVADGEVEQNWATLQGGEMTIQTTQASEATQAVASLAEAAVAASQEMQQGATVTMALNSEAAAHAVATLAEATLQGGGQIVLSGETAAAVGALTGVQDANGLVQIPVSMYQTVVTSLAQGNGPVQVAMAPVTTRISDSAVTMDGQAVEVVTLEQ
Cellular tumor antigen p53 (Homo sapiens), sequence (P04637 whole entry, looked up): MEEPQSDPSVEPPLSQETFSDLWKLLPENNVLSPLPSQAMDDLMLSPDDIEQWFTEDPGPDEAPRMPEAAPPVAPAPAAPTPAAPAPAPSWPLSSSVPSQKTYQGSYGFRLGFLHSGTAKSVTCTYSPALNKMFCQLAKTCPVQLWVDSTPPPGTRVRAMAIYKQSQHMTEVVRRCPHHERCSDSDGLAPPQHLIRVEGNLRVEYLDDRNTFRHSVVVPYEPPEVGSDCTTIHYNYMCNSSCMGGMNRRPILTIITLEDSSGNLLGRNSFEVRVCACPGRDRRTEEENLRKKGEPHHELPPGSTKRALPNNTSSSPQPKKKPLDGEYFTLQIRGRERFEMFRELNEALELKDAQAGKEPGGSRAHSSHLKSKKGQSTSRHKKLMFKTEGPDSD

As for `O=C(O)CS`, the molecule was called inactive in [1], in assay [2], in [3], in assay [4], in assay [5] and in [6].
The term AC50 denotes the concentration giving half of the maximal activity seen. In the case of `C=CCOC(=O)/C=C\C(=O)OCC=C`, the molecule was called inactive in [1], in [2], in assay [3] and in [6]. Besides, the AC50 was 15.8 µM (active) in assay [4], 6.75 µM (active) in assay [5] and 156 µM (active) in assay [7].
On to `NC(N)=NC(N)=NCCc1ccccc1`, for which the result in [1], in assay [2], in [3], in [4], in assay [6] and in assay [7] was inactive. The AC50 in assay [5] was 6.3 µM (active).
Consider `CCCCCCCCOC(=O)c1ccc(O)cc1`, for which the molecule was classed as inactive in assay [1], in assay [2], in assay [3], in [4] and in assay [5].
For the molecule `O=C(O)c1ccc(C(=O)O)c(C(=O)O)c1`, the molecule was classed as inactive in assay [1], in assay [2], in [3], in assay [4], in [5] and in assay [6].
On to `COc1cc(OC)c2ccc(=O)oc2c1`, for which the result in assay [1], in assay [2], in assay [3], in assay [4], in [5] and in [6] was inactive.
Consider `CCC(C)C1CCCCC1=O` (centres undefined), for which the outcome in [1], in assay [2], in assay [3], in [4], in assay [5] and in assay [6] was inactive. Besides, the outcome in assay [7] was inactive.
For the molecule `CC1=CC(O)CC(C)(C)C1` (centres undefined), the molecule was classed as inactive in assay [1], in assay [2], in assay [3], in [4], in [5] and in assay [6]. Further, the call in assay [7] was inactive.
For `CC(O)CN` (centres undefined), the result in [1], in assay [2], in [3], in [4] and in assay [5] was inactive.
In the case of `CC(C)(C)c1cc(CCC(=O)OCCSCCOC(=O)CCc2cc(C(C)(C)C)c(O)c(C(C)(C)C)c2)cc(C(C)(C)C)c1O`, the call in assay [1], in [2], in [3], in assay [4], in assay [5] and in [6] was inactive. For the same molecule, in assay [7], the call was inactive.
As to `CCCCC(CC)COCCO` (centres undefined), the molecule was called inactive in assay [1], in assay [2], in [3], in [4], in [5] and in assay [6]. For the same molecule, the call in [7] was inactive.
Consider `CC(=O)c1ccc(O)cc1`, for which the result in assay [1], in assay [2], in [3], in assay [4], in assay [5] and in [6] was inactive. Further, in assay [7], the molecule was called inactive.
As for `Nc1ccn([C@H]2CC[C@@H](CO)O2)c(=O)n1`, the result in assay [1], in assay [2], in assay [3], in assay [4], in assay [5] and in [6] was inactive. Moreover, the result in [7] was inactive.
For `CC1=C(C=O)C(C)(C)CCC1`, the outcome in [1], in [2], in assay [3], in [4], in [5] and in assay [6] was inactive.
`NNC(=O)OCc1ccccc1`: the outcome in assay [1], in assay [2], in assay [3], in assay [4], in assay [5] and in assay [6] was inactive.
Take `CCC(C)(C)c1cc(O)c(C(C)(C)CC)cc1O`: the AC50 was 12.3 µM (active) in assay [1]; 5.78 µM (active) in assay [2]; 60.4 µM (active) in assay [4]; 3.81 µM (active) in assay [5]; 33.4 µM (active) in assay [7]. For the same molecule, the molecule was called inactive in [3] and in assay [6].
`CCCCCCCCCCCCOC(C)=O`: the molecule was classed as inactive in [1], in assay [2], in [3], in [4], in [5] and in assay [6].
As for `COc1ccccc1O`, the result in assay [1], in assay [2], in [3], in [4], in assay [5] and in [6] was inactive. For the same molecule, in assay [7], the call was inactive.
Take `CCCO`: the molecule was classed as inactive in assay [1], in assay [2], in assay [3], in [4], in assay [5] and in assay [6]. In addition, the outcome in assay [7] was inactive.
`CCO[Si](CCC#N)(OCC)OCC`: the outcome in [1], in assay [2], in assay [3], in assay [4], in assay [5] and in [6] was inactive.
For `CC(C)(O)C(=O)c1ccc(OCCO)cc1`, the outcome in assay [1], in assay [2], in assay [3], in assay [4], in [5] and in [6] was inactive. For the same molecule, the result in assay [7] was inactive.
As for `C#C[C@]1(O)CC[C@H]2[C@@H]3CCc4cc(O)ccc4[C@H]3CC[C@@]21C`, the AC50 in assay [1] is 152 µM (active) and 138 µM (active); in assay [3], 146 µM (active) and 61.6 µM (active); in assay [4] it was 162 µM (active); in assay [7], 30 µM (active) [middle of 4 runs]; in assay [8], 6.34 µM (active). In addition, the molecule was called inactive in assay [1], in assay [3], in [4], in [7] and in [9].
For the molecule `O=C(C=Cc1ccccc1)OCCCc1ccccc1`, the outcome in [1], in assay [2], in assay [3], in assay [4], in assay [6] and in [7] was inactive. Moreover, the AC50 in assay [5] is 58 µM (active).
With `N#CCCCC(C#N)CCC#N` (centres undefined), the result in assay [1], in assay [2], in [3], in assay [4], in [5] and in assay [6] was inactive. Also, the molecule was classed as inactive in assay [7].
For `CC/C=C\C#N`, the result in assay [1], in assay [2], in [3], in assay [4], in assay [5] and in assay [6] was inactive. Further, in [7], the molecule was called inactive.
In the case of `OCC=Cc1ccccc1`, the outcome in [1], in assay [2], in assay [3], in [4] and in [6] was inactive. For the same molecule, the AC50 in [5] is 65.9 µM (active).
In the case of `C=CC(C)CCCC(C)(C)O` (centres undefined), the result in assay [1], in [2], in assay [3], in [4], in [5] and in [6] was inactive. Also, in assay [7], the molecule was classed as inactive.
Turning to `C=C(C)C(=O)OCCOCCOC(=O)C(=C)C`, the outcome in assay [1], in [2], in assay [3], in assay [4], in assay [5] and in assay [6] was inactive.
On to `Cc1ccccc1S`, for which the call in assay [1] and in [4] was inactive. Further, the AC50 is 74 µM (active) in assay [2], 45 µM (active) in assay [3], 24.5 µM (active) in assay [5] and 98.5 µM (active) in [6].
Consider `O=C(O)c1cc2ccccc2cc1O`, for which the molecule was classed as inactive in assay [1], in [2], in assay [3], in assay [4], in [5] and in assay [6].
As to `C1COCO1`, the result in [1], in assay [2], in [3], in [4], in assay [5] and in [6] was inactive.
For the molecule `CC(C)N(c1ccccc1)C(C)C`, the molecule was called inactive in assay [1], in [2], in assay [3], in assay [4] and in assay [5].
